Assay results from PubChem BioAssay AID651702 (NMMLSC, 2012).
Where “and” joins values, the source holds several entries; their conditions need not be identical. Identical values can stand only once. In all, about 360,000 compounds went through this assay and about 2,400 (0.67%) were called active. Shown is part of a subset that was picked to be rich in actives. A number with no mark means an inactive call.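 How the source made its calls: active means inhibition above about 55% (limit read from the data); inconclusive means no clear call, values can overlap the other calls; inactive means the rest.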

assay: LAMP-1 surface exposure blockers, TALL-104 cells – cell-based, flow cytometry, MLPCN library, primary screen (AID 651702); conditions: TALL-104 LAMP-1 surface exposure, at 10 µM, stronger effect = higher value, cells stimulated with thapsigargin and PMA

Q: For CC(O)CN(Cc1ccc(Cl)cc1)CC(C)O (stereo unspecified), which inhibition is on record?
A: The inhibition was 0.5%.

Q: Which inhibition does the source give for Cc1c(/C=N\NC(=O)c2cc3ccccc3o2)c2ccccc2n1C here?
A: The inhibition was 65.6% (active).

Q: Which inhibition does the source give for CCOC(=O)C1CCN(Cc2c(C(=O)N3CCOCC3)nc3c(C)cccn23)CC1 here?
A: Its inhibition is -2.4%.

Q: Which inhibition does the source give for Nc1ccn(CC(=O)N2CCN(c3ccccn3)CC2)c(=O)n1 here?
A: Its inhibition is 6.5%.

Q: With CCOC(=O)CSc1nc2c(c(=O)n(Cc3ccccc3Cl)c(=O)n2C)n1C as the compound, how does the inhibition read?
A: The inhibition was -0.4%.

Q: For COc1ccc(C)cc1Nc1n[n+](-c2ccccc2)c(-c2cccc(Cl)c2Cl)s1, which inhibition is on record?
A: Its inhibition is 93.6% (active).

Q: With O=C(O)Cc1csc(-c2cccc(Oc3ccccc3)c2)n1 as the compound, how does the inhibition read?
A: The inhibition was -3.1% and -3.3%.

Q: Which inhibition does the source give for COc1ccc(CCNC(=O)C2CC3Cn4c(nc5cc(C)c(C)cc54)C3N2C)cc1 (stereo unspecified) here?
A: The inhibition was 60.3% (active).

Q: Which inhibition does the source give for C=CCn1c(SCC(=O)/C(C#N)=C(\C)N)nc2sc(C)c(C)c2c1=O here?
A: Its inhibition is -1.8%.

Q: With COc1cccc(CNc2nc(C(F)(F)F)nc3ccccc23)c1 as the compound, how does the inhibition read?
A: The inhibition was 65.7% (active).

Q: For Cc1nnc(SCC(=O)N2c3ccccc3C(C)(c3ccc(Cl)cc3)CC2(C)C)s1 (stereo unspecified), which inhibition is on record?
A: The inhibition was -0.3%.

Q: With COC(=O)CCc1sc(Nc2ccc(Br)cc2)nc1-c1ccc(OC)cc1 as the compound, how does the inhibition read?
A: Its inhibition is 7.1%.

Q: Which inhibition does the source give for CCC(C)CN1C(=O)CN(S(C)(=O)=O)CC1(C)C(=O)Nc1ccc2c(c1)OCCO2 (stereo unspecified) here?
A: The inhibition was -2%.

Q: For COc1ccc(CC(N)c2csc(NC(=O)Cc3ccccc3)n2)cc1 (stereo unspecified), which inhibition is on record?
A: Its inhibition is -2.9%.

Q: Which inhibition does the source give for CCCCNC(=O)C(C)N(CCN(C)C)C(=O)CCCCCN1C(=O)NC(c2ccc(Cl)cc2)C(C(=O)OCc2ccccc2)=C1C (stereo unspecified) here?
A: Its inhibition is 61.8% (active).

Q: With O=C(NCC1CCCO1)C1CCN(C2CCN(C(=O)C3CCCCC3)CC2)CC1 (stereo unspecified) as the compound, how does the inhibition read?
A: Its inhibition is 1.8%.

Q: Which inhibition does the source give for O=C(c1n[nH]c2c1CCC2)N1CCCC(Nc2cccc(F)c2)C1 (stereo unspecified) here?
A: Its inhibition is -7.9%.

Q: For Cc1ccc(OCCC(=O)OCC(=O)N2c3ccccc3NC(=O)C2(C)C)cc1, which inhibition is on record?
A: The inhibition was 3.1%.

Q: For CCN(CC(=O)Nc1ccccc1C(=O)NC1CC1)Cc1cccs1, which inhibition is on record?
A: Its inhibition is -0.1%.

Q: Which inhibition does the source give for COc1ccccc1N1CCN(c2ccc([N+](=O)[O-])nc2)CC1 here?
A: The inhibition was -3.5%.

Q: Which inhibition does the source give for Cn1c(=O)c2c(n(Cc3ccccc3)c1=O)NC(=O)C2CC(=O)N1CCc2ccccc2C1 (stereo unspecified) here?
A: Its inhibition is 5.7%.

Q: For CCN1C(=O)[C@H]2[C@@H](c3ccc(-c4ccc(F)cc4)cc3)N[C@@](Cc3ccccc3)(C(=O)OC)[C@H]2C1=O, which inhibition is on record?
A: Its inhibition is 97.9% (active).

Q: Which inhibition does the source give for COC(=O)C1=C(C(=O)OC)C(c2cc([N+](=O)[O-])ccc2O)c2sc(=O)[nH]c2S1 (stereo unspecified) here?
A: The inhibition was 7.4%.

Q: Which inhibition does the source give for Cc1ccc(S(=O)(=O)NCCSC(C)(C)C)cc1 here?
A: The inhibition was 11%.

Q: For CC(=O)NC(c1ccccc1)c1nc(-c2cccc(C(C)C)c2)cs1 (stereo unspecified), which inhibition is on record?
A: Its inhibition is -1.9%.

Q: For Cc1cc(C)n(CC(O)CN(c2ccccc2)S(=O)(=O)c2ccc3ccccc3c2)n1 (stereo unspecified), which inhibition is on record?
A: The inhibition was -1%.

Q: With Cc1ccc(C2(c3ccc(C)cc3)NC(=O)N(Cc3c(C)noc3C)C2=O)cc1 as the compound, how does the inhibition read?
A: The inhibition was 4.4%.

Q: With COc1ccccc1CCNC(=O)c1c(C)nn(CC(C)C)c1Cl as the compound, how does the inhibition read?
A: The inhibition was -1.6%.

Q: Which inhibition does the source give for O=C(NCc1cccc(C(F)(F)F)c1)c1ccc2sc(COCCO)nc2c1 here?
A: The inhibition was 2.2%.

Q: With C#CCOc1ccc(/C=C2/C(=O)ON=C2C)cc1OCC as the compound, how does the inhibition read?
A: Its inhibition is -12.5%.

Q: With Nc1nnc(SCC(=O)OCc2ccc(Cl)c(Cl)c2)s1 as the compound, how does the inhibition read?
A: Its inhibition is -1.6%.

Q: For O=S(=O)(Nc1ccc2ccccc2c1)N1CCCCC1, which inhibition is on record?
A: Its inhibition is -2.7%.

Q: For COc1cccc(CN(C)CC2CCCN(CCc3ccc(Cl)cc3)C2)c1OC (stereo unspecified), which inhibition is on record?
A: Its inhibition is 75.1% (active).

Q: Which inhibition does the source give for Oc1ccccc1-c1cc(-c2ccc(Cl)cc2)n[nH]1 here?
A: Its inhibition is 92.9% (active).

Q: For Cc1nc(SCC(=O)c2ccccc2)c([N+](=O)[O-])[nH]1, which inhibition is on record?
A: Its inhibition is 0.6%.

Q: With CC1(C(=O)NCc2ccccc2)CSCC(=O)N1CCCN1CCOCC1 (stereo unspecified) as the compound, how does the inhibition read?
A: Its inhibition is 4.3%.

Q: Which inhibition does the source give for COc1ccc(S(=O)(=O)N(C)C)cc1NC(=O)COC(=O)c1n[nH]c2ccccc12 here?
A: Its inhibition is -22.7%.

Q: For O=S(=O)(NCC1CC1)c1ccc(F)c(Cl)c1, which inhibition is on record?
A: The inhibition was -8.8%.

Q: Which inhibition does the source give for O=C(NCc1ccccc1)c1onc(CSc2nc3ccccc3[nH]2)c1C(=O)NCc1ccccc1 here?
A: The inhibition was -2.7%.

Q: With COc1ccc(C)cc1NC(=O)C(OC(=O)c1cccc(S(=O)(=O)N(C)c2ccccc2)c1)c1ccccc1 (stereo unspecified) as the compound, how does the inhibition read?
A: Its inhibition is 0.3%.

Q: For N#Cc1ccc(C(C(=O)NCc2ccccc2)n2c(=O)c(-c3ccco3)nc3ccccc32)cc1 (stereo unspecified), which inhibition is on record?
A: Its inhibition is 1.3%.

Q: For CC(C)(C)c1cc2cccnc2n1Cc1ccccc1, which inhibition is on record?
A: Its inhibition is 0%.

Q: Which inhibition does the source give for CC(C)c1ccc(-c2nn[nH]n2)cc1 here?
A: The inhibition was 21.6%.

Q: With CCN1C(=O)[C@H]2[C@@H](c3ccc(-c4ccc(OC)cc4)cc3)N[C@@](Cc3ccccc3)(C(=O)OC)[C@H]2C1=O as the compound, how does the inhibition read?
A: The inhibition was -2.6%.

Q: Which inhibition does the source give for CC(C)CCN1NC2(CCC(C)CC2)NC1=S (stereo unspecified) here?
A: The inhibition was -6.9%.

Q: For Cc1ccc(NC(=O)c2cc(-c3ccc(C)o3)nc3ccccc23)nc1, which inhibition is on record?
A: Its inhibition is 71.4% (active).

Q: Which inhibition does the source give for Cc1cc(NC(=O)CS(=O)(=O)c2cn(C)c3ccccc23)no1 here?
A: The inhibition was -1.6%.

Q: Which inhibition does the source give for Cc1ccc(-c2ccnc3nc(Sc4ncc(C(F)(F)F)cc4Cl)nn23)cc1 here?
A: Its inhibition is 67.5% (active).

Q: Which inhibition does the source give for O=C(CSc1ccccc1)Nc1cc(Cl)ccc1Oc1ccccc1 here?
A: The inhibition was -1.8%.

Q: Which inhibition does the source give for O=C(O)c1cc(S(=O)(=O)N(Cc2ccccc2)c2ccccc2)ccc1Cl here?
A: The inhibition was -1%.

Q: With C#CCN1CC(C)/C(=N/O)CC1C (stereo unspecified) as the compound, how does the inhibition read?
A: Its inhibition is 0.9%.

Q: With CSc1nc2nc(-c3cccc(C(F)(F)F)c3)ccn2n1 as the compound, how does the inhibition read?
A: Its inhibition is -1.7%.

Q: For O=C(Nc1ccc(Cl)cn1)c1ccccc1-c1ccccc1, which inhibition is on record?
A: Its inhibition is -5.1%.

Q: With COc1ccc(C2(c3ccc(OC)cc3)NC(=O)N(CC(=O)Nc3cc(C)on3)C2=O)cc1 as the compound, how does the inhibition read?
A: Its inhibition is 5.1%.

Q: For O=C(CN1C(=O)NC2(CCc3ccccc32)C1=O)NC1CCCCC1 (stereo unspecified), which inhibition is on record?
A: The inhibition was -1.5%.

Q: For CCCCC[C@H](C)N1C[C@@H](COCc2ccccc2)Oc2cc(N3CC[C@@H](N(C)C)C3)ccc2S1(=O)=O, which inhibition is on record?
A: Its inhibition is 56.2% (active).
